# Screening data: PubChem BioAssay, National Center for Advancing Translational Sciences (NCATS)
# Many of the other results were omitted from the sample, so hits are more common in it than they were.
# Pf Dd2 inh – blocks in vitro growth of P. falciparum Dd2. P. falciparum Dd2 growth, SYBR Green, 72 h. Potency, µM (titrated, usually from 28.9 µM), for inactives: at the top dose activity, negative = inhibition, most hits filed as inhibitors. hit rate 4.3% among 120,000. AID 1347417; active = well fitted inhibition curve with a large enough effect;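 also: plate controls were DMSO vehicle for no effect and reference drug for full effect; nearly all actives have a fitted effect of over 65% in size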
#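 Infected erythrocytes (Dd2, 0.3% parasitemia, 2.5% hematocrit final) are added to compound in RPMI-1640/Albumax II medium, grown 72 h at 37C in low oxygen, then lysed with saponin/Triton-X containing SYBR Green and read by fluorescence.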
# Numbers without * were called inactive; i = inactive; [ ] = another dose, or the depositor's remark. Potency is read from the fitted curve at half-maximal effect.
SMILES,Pf Dd2 inh
CCc1cccc(-n2c(=O)c3cccnc3n2CC(=O)NCc2ccccc2Cl)c1,2.24µM*
CCC(=O)N1CCC(c2ncc(C)n2Cc2ccccc2)C1 (stereo not given),i
COc1ccc(C[C@H](NC(=O)[C@@H]2C[C@H](NC(=O)CC(C)(C)C)CN2C(=O)CC(C)(C)C)C(N)=O)cc1,6.8%
c1ccc(Nc2ncc(-c3ccccc3)c3c2OCC3)cc1,22.4µM*
COc1ccccc1C(=O)NC[C@H]1Cn2c(-c3ccc4c(c3)OCCO4)cnc2CO1,-0.9%[44.1 µM]
Cn1c(C(=O)NCc2cccnc2)cc2c1CCN(Cc1ccccc1)C2,i
O=C(O)Cn1nc(C2CCOCC2)nc1CC1NC(=O)NC1=O (stereo not given),-0.5%
CCCc1noc(-c2cccn3c(CNC(=O)Cc4ccccc4Cl)nnc23)n1,i
Cc1oc2c(c1C(=O)NCc1ccncc1)CN(Cc1cccc(F)c1)CC2,10µM*
CCc1ccc2nc(N(Cc3cccnc3)C(=O)c3cccs3)sc2c1,3.16µM*
Cc1ccccc1CN1CCN(C(=O)CN2CCCC2=O)CC(O)C1 (stereo not given),1.5%
O=C(COc1ccccc1)Nc1ccc([C@@H](O)[C@H]2COCC(=O)N2CC2CC2)cc1,-0.5%[44.1 µM]
CC1(C)[C@H](Cc2cc(COc3ccccc3)on2)C[C@@H]1NC1CCC1,11.2µM*
O=C(Nc1ccc(Br)cc1F)N1CC=C(c2c[nH]c3ccccc23)CC1,0.8%
CN(C)c1nc(-c2ccccc2)nc2c1CCN(C(=O)C1CCOC1)C2 (stereo not given),-15.7%
O=C(CCn1ccn2nc3c(c2c1=O)CCCC3)Nc1ccc(F)cc1,i
O=C(NCCCN1CCOCC1)c1cccnc1N1CC2CC(C1)[C@H]1CCCC(=O)N1C2 (stereo not given in full),-6.9%
O=C(NCc1cccs1)c1cc2c(s1)CCN(C(=O)c1ccc(F)cc1)C2,i
COc1cc(Cl)ccc1C(=O)N1CCN(C(=O)c2nnn3c2COC(c2ccccc2)C3)CC1 (stereo not given),i
COc1ccc(CN2C(=O)CO[C@H]3CN(Cc4c[nH]c5ccccc45)C[C@H]32)cc1,7.94µM*
CN1C[C@H](NCc2ccc(F)cc2)CCC[C@@H](C(=O)NC2CCOCC2)CC1=O,i
CS(=O)(=O)N1CC2(CCN(CC3CC3)C2)Cc2ccccc21 (stereo not given),-13.2%
O[C@H]1CN[C@H](c2nc(-c3ccc(OC(F)(F)F)cc3)no2)C1,-4.8%[44.1 µM]
O=C(c1ccccn1)N1CCC2(CC1)CN[S+](=O)([O-])c1ccccc1N2,9.7%
CC(=O)NCCCC(=O)N1CCOC2(CCN(C(=O)C3CCN(C)CC3)CC2)C1,6.7%
SMILES,Pf Dd2 inh
Cc1ccc(S(=O)(=O)NC[C@H]2O[C@@H](CC(=O)NCCN3CCOCC3)[C@H](O)[C@@H]2O)cc1,-22.3%
CC(=O)NC[C@@H]1C=C(C)[C@H](CC(=O)NCc2ccc(F)cc2)C[C@H]1C(C)C,i
COc1ccc(S(=O)(=O)N2CCC3(CC2)CC(OCC2CC2)CCO3)cc1 (stereo not given),3.55µM*
CSc1ccc(CCNc2ncnc3onc(C)c23)cc1,8.91µM*
CN1CCCCCC(O)c2cc(C(=O)NCCC3=CCCCC3)ccc21 (stereo not given),i
N#Cc1ccc(CN2CC[C@@H]3OCC(=O)N(CCc4cccnc4)[C@H]3CC2)cc1,3.0%[44.1 µM]
CC(=O)N1CCC(CC(=O)N2CCN(c3cc(-c4ccccc4)[nH]n3)CC2)CC1,12.0%
COc1ccc(CN2CCC3(CC2)CC(c2cccnc2)=NO3)cc1,-19.3%
Cc1ccc(-n2cccc2CC(=O)N2CCCC(C)C2)cc1 (stereo not given),i
O=C(Nc1ccc(-c2nnc3n2CCCC3)cc1)c1cc(F)ccc1F,i
Cc1ccc(CN2C(=O)NC3(CCCN(C(=O)c4ccc5c(c4)OCO5)C3)C2=O)cc1 (stereo not given),16.0%
O=C1CC2(CCN(Cc3ccc(F)cc3)CC2)Oc2ccccc2N1c1ccccc1,-1.1%
CC(=O)N1CCN(c2cc(-c3noc([C@@H]4CCCN4Cc4ccc(CO)o4)n3)ccn2)CC1,i
CCc1ccccc1NC(=O)Cn1cccc1-c1nc(-c2ccccc2)no1,2.82µM*
CN1c2cc(C(=O)NCc3ccccc3)ccc2C(=O)N2CCCC21 (stereo not given),i
CNC(=O)N1CCC(OC2CCN(Cc3ccccc3)CC2)CC1,-26.5%
COc1ccc(OC)c(S(=O)(=O)N2CCCC(c3nc(C(C)C)no3)CCNC(=O)CC2)c1 (stereo not given),-16.4%
Cc1ccccc1C(=O)Nc1sc2c(c1C(=O)NCc1ccco1)CCC(C(C)(C)C)C2 (stereo not given),11.2µM*
Cc1ccc(C2=NC3(CCN(C(=O)c4cccc(N(C)C)c4)CC3)ON2)cc1,-8.0%
COc1ccc(NC(=O)Cn2cc(S(=O)(=O)N3CCC(C)CC3)c3ccccc3c2=O)cc1Cl,-17.4%
CN(C)c1nc(-c2ccccc2)nc2c1CCN(C(=O)c1ccncc1)C2,-7.4%
CC(C)CCNC(=O)NC1CCN(C(=O)N2CC3CC(C2)[C@H]2CCCC(=O)N2C3)CC1 (stereo not given in full),-20.6%
COc1cccc(CN2CCCC(N3CCN(c4cccc(C(F)(F)F)c4)CC3)C2)c1O (stereo not given),0.398µM*
COc1ccc2nc(N(Cc3cccnc3)C(=O)COc3ccccc3)sc2c1,16.2%
Cc1cccc(Cn2c(SCc3ccc(C(=O)NCc4ccccc4F)cc3)nc3cccnc32)c1,-27.0%
SMILES,Pf Dd2 inh
O=C(C1CCC1)N1CCC(c2noc(-c3cccnc3)n2)C1 (stereo not given),i[5.79 µM]
COc1ccc2nc(C[C@@H]3C[C@@H](C(C)C)[C@H](CNCc4ccccc4)C=C3C)[nH]c2c1,-15.1%[44.1 µM]
O=C(Cc1ccc(Cl)cc1)NCc1nnc2c(-c3nc(C4CC4)no3)cccn12,i
Cn1c(C(=O)N2CCCC(C(=O)N3CCN(c4ccccc4)CC3)C2)cc2sccc21 (stereo not given),-3.2%
O=C(Nc1cccc(C(F)(F)F)c1)O[C@@H]1CO[C@H]2[C@@H]1OC[C@@H]2n1cc(-c2ccccn2)nn1,10µM*
O=C(N1CCN(c2ccccn2)CC1)C1(c2ccc(Cl)cc2)CCOCC1,-0.1%
COc1ccc(Nc2oc(-c3ccc(COc4ccccc4C)o3)nc2C#N)cc1,11.2µM*
O=C(c1ccccc1F)N1CCCC(c2nn(-c3ccccc3)c(=O)[nH]2)C1 (stereo not given),i
COCCCN1C(=O)N(Cc2nncn2C(C)C)C(=O)C12CCNCC2,-16.1%
CCCc1ccc(-c2ccc(C(=O)Oc3ccc(OCC)cc3)cc2)nc1,4.0%
CC(=O)c1cc2c(cc1N/C(=N/S(=O)(=O)c1ccc(C)cc1)c1ccccc1)OCO2,-23.6%
CCC(=O)N1CCc2cc(Br)cc(S(=O)(=O)CCC(=O)Nc3ccc(Cl)cc3)c21,5.01µM*
CN1CCN(C(=O)c2ccc3c(c2)N(Cc2cccc(Cl)c2)C(=O)c2ccccc2S3(=O)=O)CC1,i
Cc1cnc(CCNC(=O)NCc2ccccc2)n1C1CCC1,-11.3%
COc1cccc(N2C(=O)NC(=NC3CCCCC3)C23CCN(C(=O)OCc2ccccc2)C3)c1 (stereo not given),i
CC1=C[C@@H](CNC(=O)CCCC(=O)O)[C@H](C(C)C)C[C@H]1Cc1nc2ccccc2[nH]1,-19.2%[44.1 µM]
COCCNC(=O)[C@@H]1C[C@H](Oc2ccccc2)CN1C(=O)c1cc2ccccc2[nH]1,-29.7%
CCc1cccc(-n2nnnc2N2CCN(C(=O)NC(C)c3ccccc3)CC2)c1 (stereo not given),-14.2%
CC(=O)N1CCN(c2cncc(C(=O)N3CCOCC3)n2)CC(O)C1 (stereo not given),-3.8%
Cc1ccc(C(=O)N2C[C@@H](COCC(N)=O)[C@H](c3ccncc3)C2)cc1,4.6%
Cc1ccc(-c2ncc[nH]2)o1,56.3%[76.6 µM]
